Source: ChEMBL document CHEMBL1157539, “Thousands of chemical starting points for antimalarial lead identification” (Nature, 2010)

Columns and labels:
Format in all cases: functional
Plasmodium falciparum [1] = experiment: GSK_TCMDC: Inhibition of Plasmodium falciparum 3D7 in whole red blood cells, using parasite LDH activity as an index of growth. Test compounds present at 2uM
Plasmodium falciparum [2] = experiment: GSK_TCMDC: Inhibition of Plasmodium falciparum Dd2 in whole red blood cells, using parasite LDH activity as an index of growth. Test compounds present at 2uM
HepG2 = experiment: GSK_TCMDC: Percent inhibition of human HepG2 cell line. Test compounds present at 10uM.

Structure (SMILES)	Inhibition (Plasmodium falciparum [1]) [%]	Inhibition (Plasmodium falciparum [2]) [%]	Inhibition (HepG2) [%]
Br.CCCC1N=C(N)N=C(N)N1c1ccc(CC)cc1 (stereo not given)	94	4	11
N#Cc1ccc(-c2cnc3ccc(NCc4ccc(S(N)(=O)=O)cc4)nn23)cc1	98	100	7
Clc1ccccc1CN1CCC(NCc2cccc(-n3ccnc3)c2)CC1.O=C(O)C(F)(F)F	100	43	6
CCCNC(=O)c1cncc(-c2ccc(CNC(CC)c3ccccc3)cc2)c1.O=C(O)C(F)(F)F (stereo not given)	92	1	20
O=C(Nc1cccc(CN2CCN(Cc3ccc(O)cc3)CC2)c1)c1cccc(C(F)(F)F)c1.O=C(O)C(F)(F)F	91	15	21
c1ccc(-c2nc(Nc3nc4ccccc4[nH]3)[nH]c2-c2ccccc2)cc1	96	61	14
Cc1cccc(NC(=O)Nc2ccc(I)c(OCCN(C)C)c2)c1C	96	17	13
O=C(Nc1ccc(Cl)c(Cl)c1)N1CCC(CNCc2cccc([N+](=O)[O-])c2)CC1.O=C(O)C(F)(F)F	98	6	13
CN(C)c1ccc(C=C2SC(=N)N(c3nccs3)C2=O)cc1	97	50	38
COc1cc(-c2nc(C(C)(C)CN)[nH]c2-c2ccncc2)ccc1Br.Cl	97	95	17
COc1ccc(Cc2cccc(C(C(=O)NCc3cc(Cl)cc(Cl)c3)N3CCN(C)CC3)c2)cc1.O=C(O)C(F)(F)F (stereo not given)	100	24	8
Cc1ccc(NC(=O)NC2CCN(CCC(NC(=O)Cc3ccccc3)c3ccc(Cl)c(Cl)c3)CC2)cc1 (stereo not given)	100	2	16
CCc1c[nH]c2c(N3CCCC3=O)cc(C(=O)N[C@@H](Cc3ccccc3)[C@H](O)CNC(C)(C)CCCC(C)C)cc12.O=CO	96	97	22
CCCCOC(=O)C1=C(C)NC2=C(C(=O)CCC2)C1c1ccc(OC)c(Br)c1 (stereo not given)	93	87	5
Cc1cccc2nc(-c3ccc(-c4cccc(NC(=O)c5cncn5C)c4)cc3)[nH]c12	100	1	2
Cc1cc(NC2CCCC2)nc(Nc2ccc(F)cc2)n1	100	74	22
CCN1CCC(N(Cc2ccc(-c3ccc(Cl)cc3)cc2)C(=O)Cn2c(CCc3cccc(F)c3F)cc(=O)c3ccccc32)CC1.O=C(O)C(O)C(O)C(=O)O	99	95	100
O=C(CCN(Cc1ccco1)c1nc(-c2ccc(F)cc2)nc2ccccc12)NC1CC1	94	54	0
CCC[C@@H]([C@@H](CC1CCCCC1)C(=O)N[C@@H](CCCCNS(C)(=O)=O)C(=O)Nc1nccs1)N(O)C=O	100	74	0
O=C(c1c(-c2[nH]c3ccccc3c2C(=O)C(F)(F)F)[nH]c2ccccc12)C(F)(F)F	97	99	18
O=C(NCC1CCC(C(=O)O)CC1)c1ccc(/C=C/C(=O)N2CCc3ccccc3C2c2ccc3c(c2)OCO3)cc1 (stereo not given)	91	17	66
CN1C(C)(C)CC(NC(=O)c2ccc(-c3nc4cc(Cl)ccc4[nH]3)cc2)CC1(C)C	99	36	23
COc1cccc(-c2ccc3c(-c4cccc(S(C)(=O)=O)c4)cnc(N)c3c2)c1	96	21	45
CCCN(CCC)CCCNc1ccc(C(=O)Nc2ccc(OCC)cc2)cc1[N+](=O)[O-]	89	2	7
COc1ccc(NC(C)C(=O)Nc2ccc(Br)cc2)cc1S(=O)(=O)N1CCCCC1 (stereo not given)	99	97	2
COC(=O)Cn1c(C2CCN(CC3CCN(C(=O)/C=C/c4ccc(Cl)c(Cl)c4)CC3)CC2)nc2ccccc21	86	2	19
NCc1ccc(CNCc2ccc(-c3ccc(-c4nc5cc(F)ccc5[nH]4)cc3)cc2)cc1.O=C(O)C(F)(F)F	100	99	12
Cc1cccc2nc(-c3ccc(-c4ccc(CNCCNC(=O)c5ccnn5C)cc4)s3)[nH]c12.O=C(O)C(F)(F)F	100	97	20
OCCCCCCNc1ccnc2[nH]c3ccc(I)cc3c12	100	61	27
O=C(CC1SC(N2N=C(c3cccs3)CC2c2ccccc2)=NC1=O)Nc1ccccc1F (stereo not given)	87	76	9
